# Values joined by “and” are separate entries in the source; they are usually repeats but may differ in a detail not shown here. Equal values may be shown once. Records with an inconclusive call do not appear. A call without a number means that no potency is given here. Some compounds were tested as several samples or in several runs, with calls that do not always agree. Active and inactive are the calls of the source. Unless noted, the call rests on the fitted dose curve; in most records, active means well fitted curve in the direction sought with a large enough effect in the repeat runs; inconclusive means weak or mixed curves; inactive means no such curve, though single readings can be large; an effect the other way counts as inactive or inconclusive.
# Tests used:
# [1] = qHTS assay to identify small molecule agonists of the hypoxia (HIF-1) signaling pathway - cell viability counter screen (AID 1224844; calls by dose curve; further: nearly all actives have a fitted effect of over 50% in size)
# In short: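 In this counter screen, HRE-bla ME-180 cell viability after 17 hrs of compound exposure at 37C was read by CellTiter-Glo luminescence, multiplexed with the beta-lactamase reporter measurement.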
# [2] = qHTS assay to identify small molecule agonists of H2AX (AID 1224845; active means well fitted activation curve with a large enough effect in the signal ratio in the repeat runs, not every such curve was filed as active; the % refers to the signal ratio)
# In short: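 Wild-type CHO-K1 cells plated overnight, then exposed 3 hr at 37C to compounds at 15 concentrations (0.76% DMSO). Lysed, then HTRF anti-pH2AX(S139)-cryptate/anti-H2AX-d2 detection after 24 hr at room temperature; emissions 665 and 620 nm.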
# [3] = qHTS assay to identify small molecule agonists of the hypoxia (HIF-1) signaling pathway (AID 1224846; active means well fitted activation curve with a large enough effect in the signal ratio in the repeat runs, not every such curve was filed as active; the % refers to the signal ratio)
# In short: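 ME-180 HRE-bla reporter cells; compounds in DMSO, 17 h at 37C; read-out beta-lactamase via CCF4-AM FRET.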
# [4] = qHTS assay to identify small molecule agonists of H2AX - cell viability counter screen (AID 1224847; calls by dose curve; further: top concentration of the series differs between compounds; nearly all actives have a fitted effect of over 30% in size)
# In short: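 Cytotoxicity counter screen in wild-type CHO-K1 cells: a 3 hr compound treatment at 37C across 15 concentrations, followed by CellTiter-Glo luminescence to gauge viable cells.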
# [5] = qHTS assay to identify small molecule antagonists of the estrogen related receptor (ERR) signaling pathway from Tox21 library (AID 1224848); further: nearly all actives have a fitted effect of over 50% in size
# In short: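 First, 2,000 ERR cells per well were plated and held 6 h at 37 C/5% CO2. Next, compounds in DMSO were pinned in and left 18 h at 37 C. Finally, ONE-Glo was added and luminescence read after 30 min at room temperature.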
# [6] = qHTS assay to identify small molecule agonists of the estrogen related receptor (ERR) signaling pathway from Tox21 library (AID 1224849; calls by dose curve; further: nearly all actives have a fitted effect of over 15% in size); settings: ERR reporter cell line, ONE-Glo luciferase, 18 h
# In short: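 Luciferase activity in ERR pathway reporter cells served as the agonist readout; exposure lasted 18 h at 37 C, with ONE-Glo detection after 30 min at room temperature.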
# [7] = qHTS RealTime-Glo MT Cell Viability Assay in HepG2 cells - 24 hour (AID 1224867); further: nearly all actives have a fitted effect of over 50% in size
# In short: (§1)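 HepG2 suspension premixed with RealTime-Glo reagents is plated at 600 cells per well and left 5 h at 37 C/5% CO2. Compounds in DMSO then go in, and bioluminescence reflecting viable cell number is recorded over 40 h.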
# [8] = qHTS RealTime-Glo MT Cell Viability Assay in HEK293 cells - 32 hour (AID 1224868); further: nearly all actives have a fitted effect of over 50% in size; further: potency means the concentration at half of the fitted maximal effect
# In short: (§2)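 Reads taken at 0, 8, 16, 24, 32 and 40 h from the same wells. HEK293 cells (600/well) carried RealTime-Glo reagents from seeding, with compound added after a 5 h settle at 37 C.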
# [9] = qHTS RealTime-Glo MT Cell Viability Assay in HepG2 cells - 40 hour (AID 1224870); further: nearly all actives have a fitted effect of over 50% in size
# In short: (§3)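 HepG2 cells mixed with RealTime-Glo MT reagents (NanoLuc plus cell-permeant prosubstrate) were seeded at 600 cells/well, incubated 5 h at 37 C/5% CO2, then pinned with compounds in DMSO; nonlytic luminescence tracked viability during 40 h treatment.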
# [10] = A CellTox Green Cytotoxicity Assay to monitor cytotoxicity in HEK293 cells - 40 hour (AID 1224871); further: nearly all actives have a fitted effect of over 45% in size
# In short: (§4)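 Real-time, in one plate: 600 HEK293 cells/well with dead-cell DNA dye, pinned compound after 5 h, 37 C incubation over 40 h; viable cells give no appreciable fluorescence.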
# [11] = qHTS RealTime-Glo MT Cell Viability Assay in HEK293 cells - 16 hour (AID 1224872)
# In short: as §2
# [12] = qHTS RealTime-Glo MT Cell Viability Assay in HepG2 cells - 8 hour (AID 1224873); further: nearly all actives have a fitted effect of over 55% in size
# In short: as §3
# [13] = qHTS RealTime-Glo MT Cell Viability Assay in HEK293 cells - 40 hour (AID 1224874); settings: RealTime-Glo luminescence; max response: stronger effect = lower value; further: nearly all actives have a fitted effect of over 50% in size; further: potency means the concentration at half of the fitted maximal effect
# In short: (§5)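 Kinetic, non-lysing viability readout. Seed HEK293 (600/well) with reagent, incubate 5 h at 37 C/5% CO2, pin 23 nL compound in DMSO, incubate at 37 C, read luminescence at 0, 8, 16, 24, 32, 40 h.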
# [14] = A CellTox Green Cytotoxicity Assay to monitor cytotoxicity in HEK293 cells - 24 hour (AID 1224875); further: nearly all actives have a fitted effect of over 45% in size
# In short: as §4
# [15] = A CellTox Green Cytotoxicity Assay to monitor cytotoxicity in HepG2 cells - 16 hour (AID 1224876); further: nearly all actives have a fitted effect of over 45% in size
# In short: (§6)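 Cytotoxicity was tracked as dead-cell DNA fluorescence in HepG2 cells treated with test compounds at 37 C; each time-point value comes from one kinetic series spanning 0, 8, 16, 24, 32 and 40 h.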
# [16] = qHTS RealTime-Glo MT Cell Viability Assay in HepG2 cells - 32 hour (AID 1224877); further: nearly all actives have a fitted effect of over 55% in size
# In short: as §1
# [17] = A CellTox Green Cytotoxicity Assay to monitor cytotoxicity in HepG2 cells - 24 hour (AID 1224878); further: nearly all actives have a fitted effect of over 45% in size
# In short: as §6
# [18] = A CellTox Green Cytotoxicity Assay to monitor cytotoxicity in HepG2 cells - 40 hour (AID 1224879); further: nearly all actives have a fitted effect of over 40% in size
# In short: as §6
# [19] = A CellTox Green Cytotoxicity Assay to monitor cytotoxicity in HEK293 cells - 0 hour (AID 1224869); further: nearly all actives have a fitted effect of over 50% in size
# In short: as §4
# [20] = qHTS RealTime-Glo MT Cell Viability Assay in HEK293 cells - 0 hour (AID 1224880)
# In short: as §5
compound,measurement,setting,value
CN(C)C(=O)Nc1ccc(Cl)c(Cl)c1,Potency,[1],inactive
same,Potency,[2],inactive
same,outcome,[3],inactive
same,Potency,[4],inactive
same,Potency,[5],inactive
same,"activity change, positive = activation",[6]; at 42.5 µM (top of the series),-0.767% (inactive)
same,"activity change, positive = activation",[6]; at 92.4 µM (top of the series),-14.1% (inactive) and -8.37% (inactive)
same,Potency,[7],inactive
same,Potency,[8],inactive
same,Potency,[9],inactive
same,Potency,[10],inactive
same,Potency,[11],inactive
same,Potency,[12],inactive
same,max response,[13],-20.7% (inactive)
same,Potency,[14],inactive
same,Potency,[15],inactive
same,Potency,[16],inactive
same,Potency,[17],inactive
same,Potency,[18],inactive
CCCCCCCC(=O)OCC(COC(=O)CCCCCCC)OC(=O)CCCCCCC,Potency,[1],inactive
same,Potency,[2],inactive
same,outcome,[3],inactive
same,Potency,[4],inactive
same,Potency,[7],inactive
same,Potency,[8],inactive
same,Potency,[9],inactive
same,Potency,[10],inactive
same,Potency,[11],inactive
same,Potency,[12],inactive
same,max response,[13],4.45% (inactive) and -0.248% (inactive) and 1.22% (inactive)
same,Potency,[14],inactive
same,Potency,[15],inactive
same,Potency,[16],inactive
same,Potency,[17],inactive
same,Potency,[18],inactive
Nc1ccc(S(N)(=O)=O)cc1,Potency,[1],inactive
same,Potency,[2],inactive
same,outcome,[3],inactive
same,Potency,[4],inactive
same,Potency,[7],inactive
same,Potency,[8],inactive
same,Potency,[19],inactive
same,Potency,[9],inactive
same,Potency,[10],inactive
same,Potency,[11],inactive
same,Potency,[12],inactive
same,max response,[13],9.21% (inactive) and 0.884% (inactive) and 1.65% (inactive)
same,Potency,[14],inactive
same,Potency,[15],inactive
same,Potency,[16],inactive
same,Potency,[17],inactive
same,Potency,[18],inactive
same,Potency,[20],inactive
NC(=O)c1cccnc1,Potency,[1],inactive
same,Potency,[2],inactive
same,outcome,[3],inactive
same,Potency,[4],inactive
same,Potency,[7],inactive
same,Potency,[8],inactive
same,Potency,[19],inactive
same,Potency,[9],inactive
same,Potency,[10],inactive
same,Potency,[11],inactive
same,Potency,[12],inactive
same,max response,[13],9.96% (inactive) and -1.91% (inactive) and 6.24% (inactive)
same,Potency,[14],inactive
same,Potency,[15],inactive
same,Potency,[16],inactive
same,Potency,[17],inactive
same,Potency,[18],inactive
CCOc1ccc(NC(C)=O)cc1,Potency,[1],inactive
same,Potency,[2],inactive
same,outcome,[3],inactive
same,Potency,[4],inactive
same,Potency,[5],inactive
same,"activity change, positive = activation",[6]; at 42.5 µM (top of the series),9.79% (inactive)
same,"activity change, positive = activation",[6]; at 92.4 µM (top of the series),9.07% (inactive) and -21.8% (inactive)
same,Potency,[7],inactive
same,Potency,[8],inactive and 24.5 µM (active)
same,Potency,[9],inactive
same,Potency,[10],inactive
same,Potency,[11],inactive
same,Potency,[12],inactive
same,Potency,[13],21.9 µM (active)
same,max response,[13],2.25% (inactive) and 1.74% (inactive)
same,Potency,[14],inactive
same,Potency,[15],inactive
same,Potency,[16],inactive
same,Potency,[17],inactive
same,Potency,[18],inactive
same,Potency,[20],inactive
CCOC(N)=O,Potency,[1],inactive
same,Potency,[2],inactive
same,outcome,[3],inactive
same,Potency,[4],inactive
same,Potency,[7],inactive
same,Potency,[8],inactive
same,Potency,[9],inactive
same,Potency,[10],inactive
same,Potency,[11],inactive
same,Potency,[12],inactive
same,max response,[13],6.85% (inactive) and 12.6% (inactive) and -3.78% (inactive)
same,Potency,[14],inactive
same,Potency,[15],inactive
same,Potency,[16],inactive
same,Potency,[17],inactive
same,Potency,[18],inactive
NS(=O)(=O)O,Potency,[1],inactive
same,Potency,[2],inactive
same,outcome,[3],inactive
same,Potency,[4],inactive
same,Potency,[7],inactive
same,Potency,[8],inactive
same,Potency,[19],inactive
same,Potency,[9],inactive
same,Potency,[10],inactive
same,Potency,[11],inactive
same,Potency,[12],inactive
same,max response,[13],0.202% (inactive) [middle of 4 runs]
same,Potency,[14],inactive
same,Potency,[15],inactive
same,Potency,[16],inactive
same,Potency,[17],inactive
same,Potency,[18],inactive
same,Potency,[20],inactive
CCN(CC)C(=O)c1cccc(C)c1,Potency,[1],inactive
same,Potency,[2],inactive
same,outcome,[3],inactive
same,Potency,[4],inactive
same,Potency,[5],inactive
same,"activity change, positive = activation",[6]; at 42.5 µM (top of the series),5.47% (inactive)
same,"activity change, positive = activation",[6]; at 92.4 µM (top of the series),0.249% (inactive) and -23.9% (inactive)
same,Potency,[7],inactive
same,Potency,[8],inactive
same,Potency,[9],inactive
same,Potency,[10],inactive
same,Potency,[11],inactive
same,Potency,[12],inactive
same,max response,[13],-1.16% (inactive) and -0.892% (inactive) and 2.65% (inactive)
same,Potency,[14],inactive
same,Potency,[15],inactive
same,Potency,[16],inactive
same,Potency,[17],inactive
same,Potency,[18],inactive
NS(=O)(=O)c1cc2c(cc1Cl)NCNS2(=O)=O,Potency,[1],inactive
same,Potency,[2],inactive
same,Potency,[4],inactive
same,Potency,[5],inactive
same,"activity change, positive = activation",[6]; at 42.5 µM (top of the series),-0.0876% (inactive)
same,"activity change, positive = activation",[6]; at 92.4 µM (top of the series),0.0385% (inactive) and 5.11% (inactive)
same,Potency,[7],inactive
same,Potency,[8],inactive
same,Potency,[9],inactive
same,Potency,[10],inactive
same,Potency,[11],inactive
same,Potency,[12],inactive
same,max response,[13],0.173% (inactive) and -4.85% (inactive) and 1.86% (inactive)
same,Potency,[14],inactive
same,Potency,[15],inactive
same,Potency,[16],inactive
same,Potency,[17],inactive
same,Potency,[18],inactive
OC[C@H]1O[C@H](O[C@]2(CCl)O[C@H](CCl)[C@@H](O)[C@@H]2O)[C@H](O)[C@@H](O)[C@H]1Cl,Potency,[1],inactive
same,Potency,[2],inactive
same,outcome,[3],inactive
same,Potency,[4],inactive
same,Potency,[7],inactive
same,Potency,[8],inactive
same,Potency,[9],inactive
same,Potency,[10],inactive
same,Potency,[11],inactive
same,Potency,[12],inactive
same,max response,[13],-6.96% (inactive) and 4.96% (inactive) and 1.17% (inactive)
same,Potency,[14],inactive
same,Potency,[15],inactive
same,Potency,[16],inactive
same,Potency,[17],inactive
same,Potency,[18],inactive
O=C1c2c(O)cccc2Cc2cccc(O)c21,Potency,[1],inactive
same,Potency,[2],inactive
same,Potency,[4],inactive
same,Potency,[7],inactive
same,Potency,[8],inactive
same,Potency,[19],inactive
same,Potency,[9],inactive
same,Potency,[10],inactive
same,Potency,[11],inactive
same,Potency,[12],inactive
same,max response,[13],-2.74% (inactive) and 0.603% (inactive) and 0.249% (inactive)
same,Potency,[14],inactive
same,Potency,[15],inactive
same,Potency,[16],inactive
same,Potency,[17],inactive
same,Potency,[18],inactive
same,Potency,[20],inactive

# — PubChem BioAssay (Tox21)
